In the supplement of paper PMC10037445:
The full ranking holds about 2,900 compounds; the median of “NF-kB SEAP reporter activity, fold change vs agonist alone” is about 0.99, and the highest 2% start at about 2.6. What follows is part of a selection rich in the highest values, with near analogues and random picks from the rest.

Key:
RAW-Dual [1] = assay: NF-kB SEAP reporter activity, fold change vs agonist alone; higher = enhanced NF-kB activity; details: library stock concentration (final ~1000-fold dilution): 10 mM
Procedure, shortened: (§1)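 RAW-Dual macrophages (50,000 cells/well in DMEM, 384-well plates) received 50 nL of library stock by pin tool, then a PRR agonist 1 h later, and were kept at 37 °C, 5% CO2. After 20 hours, supernatant was read for IRF by QuantiLuc luminescence and for NF-κB by QuantiBlue absorbance at 620 nm. Reporter activity is fold change over agonist-alone wells. Cytotoxic wells had IncuCyte confluency below 70% of agonist controls in both mask sets.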

RAW-Dual [2] = assay: NF-kB SEAP reporter activity, fold change vs agonist alone; cytotoxicity flag (confluency mask): not cytotoxic; library stock concentration (final ~1000-fold dilution): 10 mM; higher = enhanced NF-kB activity
Procedure, shortened: as §1

RAW-Dual [3] = assay: NF-kB SEAP reporter activity, fold change vs agonist alone; cytotoxicity flag (confluency mask): cytotoxic (confluency <70% of control); library stock concentration (final ~1000-fold dilution): 10 mM; higher = enhanced NF-kB activity
Procedure, shortened: as §1

[4] = cytotoxicity flag (confluency mask): not cytotoxic, agonist: MPLA (TLR4) […]
[5] = agonist: ODN 1826 (TLR9) 0.5 ug/mL
[6] = agonist: Pam2CSK4 (TLR2/6) 0.1 ug/mL
[7] = agonist: Pam3CSK4 (TLR2/1) 0.1 ug/mL
[8] = cytotoxicity flag (confluency mask): not cytotoxic, agonist: Imiquimod (TLR7) […]
[9] = cytotoxicity flag (confluency mask): cytotoxic (confluency <70% of control), agonist: Imiquimod (TLR7) […]
[10] = cytotoxicity flag (confluency mask): cytotoxic (confluency <70% of control), agonist: MPLA (TLR4) […]

CCC1(c2c[nH]cn2)Cc2ccccc2C1.Cl
NF-kB SEAP reporter activity (RAW-Dual [1]; [4]): 0.931 | NF-kB SEAP reporter activity (RAW-Dual [2]; agonist: LPS (TLR4) 0.1 ug/mL): 0.796 | NF-kB SEAP reporter activity (RAW-Dual [2]; [5]): 0.745 | NF-kB SEAP reporter activity (RAW-Dual [2]; [6]): 0.9 | NF-kB SEAP reporter activity (RAW-Dual [2]; [7]): 0.997

CN1C2CCC1CC(=O)C2
NF-kB SEAP reporter activity (RAW-Dual [1]; [8]): 1.66 | NF-kB SEAP reporter activity (RAW-Dual [1]; [4]): 1.16 | NF-kB SEAP reporter activity (RAW-Dual [2]; agonist: LPS (TLR4) 0.1 ug/mL): 0.911 | NF-kB SEAP reporter activity (RAW-Dual [2]; [5]): 1.6 | NF-kB SEAP reporter activity (RAW-Dual [2]; [6]): 1 | NF-kB SEAP reporter activity (RAW-Dual [2]; [7]): 1.54

CCC1CN2CCC3(C(=O)Nc4ccccc43)C2CC1/C(=C\OC)C(=O)OC (configuration not stated)
NF-kB SEAP reporter activity (RAW-Dual [1]; [8]): 0.907 | NF-kB SEAP reporter activity (RAW-Dual [1]; [4]): 1.25 | NF-kB SEAP reporter activity (RAW-Dual [2]; agonist: LPS (TLR4) 0.1 ug/mL): 1.1 | NF-kB SEAP reporter activity (RAW-Dual [2]; [5]): 0.873 | NF-kB SEAP reporter activity (RAW-Dual [2]; [6]): 0.87 | NF-kB SEAP reporter activity (RAW-Dual [2]; [7]): 0.852

COc1ccc(CC2NCC(O)C2OC(C)=O)cc1 (configuration not stated)
NF-kB SEAP reporter activity (RAW-Dual [1]; [9]): 0.133 | NF-kB SEAP reporter activity (RAW-Dual [1]; [10]): 0.231 | NF-kB SEAP reporter activity (RAW-Dual [3]; agonist: LPS (TLR4) 0.1 ug/mL): 0.216 | NF-kB SEAP reporter activity (RAW-Dual [3]; [5]): 0.171 | NF-kB SEAP reporter activity (RAW-Dual [3]; [6]): 0.0635 | NF-kB SEAP reporter activity (RAW-Dual [3]; [7]): 0.145

O.O=C1C=CCC2C3CCCN4CCCC(CN12)C34 (configuration not stated)
NF-kB SEAP reporter activity (RAW-Dual [1]; [8]): 0.531 | NF-kB SEAP reporter activity (RAW-Dual [1]; [4]): 0.792 | NF-kB SEAP reporter activity (RAW-Dual [2]; agonist: LPS (TLR4) 0.1 ug/mL): 1.41 | NF-kB SEAP reporter activity (RAW-Dual [2]; [5]): 0.558 | NF-kB SEAP reporter activity (RAW-Dual [2]; [6]): 0.957 | NF-kB SEAP reporter activity (RAW-Dual [2]; [7]): 1.11

O=C(CBr)N1CC([N+](=O)[O-])([N+](=O)[O-])C1
NF-kB SEAP reporter activity (RAW-Dual [1]; [9]): 0.542 | NF-kB SEAP reporter activity (RAW-Dual [1]; [10]): 0.295 | NF-kB SEAP reporter activity (RAW-Dual [3]; agonist: LPS (TLR4) 0.1 ug/mL): 0.335 | NF-kB SEAP reporter activity (RAW-Dual [3]; [5]): 0.252 | NF-kB SEAP reporter activity (RAW-Dual [3]; [6]): 0.0912 | NF-kB SEAP reporter activity (RAW-Dual [3]; [7]): 0.189

CC1=CC2Cc3[nH]c(=O)ccc3C3(C1)NCCCC23 (configuration not stated)
NF-kB SEAP reporter activity (RAW-Dual [1]; [8]): 0.933 | NF-kB SEAP reporter activity (RAW-Dual [1]; [4]): 1.03 | NF-kB SEAP reporter activity (RAW-Dual [2]; agonist: LPS (TLR4) 0.1 ug/mL): 1.12 | NF-kB SEAP reporter activity (RAW-Dual [2]; [5]): 0.952 | NF-kB SEAP reporter activity (RAW-Dual [2]; [6]): 1.11 | NF-kB SEAP reporter activity (RAW-Dual [2]; [7]): 1.22

Cc1c(C(C)C2NCC(C)CC2O)ccc2c1CC1C2CC=C2CC(O)CCC21C (configuration not stated)
NF-kB SEAP reporter activity (RAW-Dual [1]; [8]): 0.945 | NF-kB SEAP reporter activity (RAW-Dual [1]; [4]): 1.15 | NF-kB SEAP reporter activity (RAW-Dual [2]; agonist: LPS (TLR4) 0.1 ug/mL): 1.1 | NF-kB SEAP reporter activity (RAW-Dual [2]; [5]): 1.02 | NF-kB SEAP reporter activity (RAW-Dual [2]; [6]): 0.866 | NF-kB SEAP reporter activity (RAW-Dual [2]; [7]): 1.03
